AmpC detergent: blocks E. coli AmpC beta-lactamase in detergent assay | P00811 | AmpC hydrolysis of nitrocefin, absorbance 480 nm, 0.01% Triton | Potency, µM (titrated, usually from 114 µM), for inactives: at the highest dose activity change, negative = inhibition, hits mostly inhibitors | 370,000 tested, 0.041% active | AID 485294;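 further: 0% = no-compound wells and -100% = no-enzyme wells; nearly all actives have a fitted effect of over 25% in size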
Target sequence (P00811 whole entry, looked up): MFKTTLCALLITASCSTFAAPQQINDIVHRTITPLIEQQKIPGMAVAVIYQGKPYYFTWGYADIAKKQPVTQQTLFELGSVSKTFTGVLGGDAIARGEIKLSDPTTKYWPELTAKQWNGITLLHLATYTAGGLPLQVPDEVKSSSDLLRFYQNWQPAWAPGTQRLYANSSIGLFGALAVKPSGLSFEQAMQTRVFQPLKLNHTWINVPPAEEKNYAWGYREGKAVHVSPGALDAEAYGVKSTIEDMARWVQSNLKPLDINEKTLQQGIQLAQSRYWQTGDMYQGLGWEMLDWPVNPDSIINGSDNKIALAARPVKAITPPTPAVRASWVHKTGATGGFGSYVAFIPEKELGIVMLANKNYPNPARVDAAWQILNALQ
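20 mM phosphate pH 7.0 + 0.01% (detergent screen) or 0.0001% Triton X-100; 5.3 nM AmpC reagent; cpd preinc 15 min RT; nitrocefin (800 uM stock) to start; A480 q20 s × 4 min; Activity was normalised to no-enzyme and no-compound control wells.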
AmpC inh no detg: blocks E. coli AmpC beta-lactamase in detergent-free assay; P00811; AmpC nitrocefin hydrolysis, absorbance 480 nm, 0.0001% Triton; Potency, µM (titrated, usually from 57.1 µM), without a hit: top-dose activity change, negative = inhibition, hits mostly inhibitors; 330,000 tested, 0.52% active;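 further: plate controls were no compound for no effect and no enzyme for full effect; nearly all actives have a fitted effect of over 20% in size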
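20 mM phosphate pH 7.0 + 0.01% (detergent screen) or 0.0001% Triton X-100; 5.3 nM AmpC reagent; cpd preinc 15 min RT; nitrocefin (800 uM stock) to start; A480 q20 s × 4 min; Activity was normalised to no-enzyme and no-compound control wells.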
Sm TGR inh: inhibitors of Schistosoma mansoni thioredoxin glutathione reductase | AID 485364 | Q962Y6 | Potency, µM (highest dose often 114 µM), without a hit: at the highest dose activity change, negative = inhibition, usual class: inhibitors | purified TGR, DTNB reduction, TNB absorbance 405 nm | 360,000 tested, 3% active; further: nearly all actives have a fitted effect of over 60% in size
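Kinetic colorimetric format: TGR-catalysed, NADPH-driven DTNB reduction monitored via TNB absorbance. Enzyme dispensed at 20 nM; compound exposure 15 min at room temperature before reaction start.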
The depositor's hits bear a star; ? = inconclusive; . = no result given; [ ] = remark or other dose. The list is not random: actives were taken first. Their share in the collection is about 3.3%. The call rests on the fitted dose curve; in most records, active means well fitted curve in the direction sought with a large enough effect; inconclusive means small, poorly fitted or top-dose-only effect, or another doubt; inactive means no such curve, though single readings can be large; an effect the other way counts as inactive or inconclusive. Unless noted, on the % scale 0 is the no-effect control and ±100 the full control effect; potency means the concentration at half of the fitted maximal effect.

SMILES	AmpC detergent	AmpC inh no detg	Sm TGR inh
CC(C)COc1ccc(C(=O)Nc2ccc(SC(F)F)cc2)cc1	?	-34%	-7%
CN1C(=O)CC(N2CCC(C(N)=O)(N3CCCCC3)CC2)C1=O (configuration not stated)	?	-43%	-1%
Cc1nc(COC(=O)c2ccc(CO)cc2)cs1	-12%	-2%	4%
Cc1ccsc1/C=C1\C(=O)NC(=S)N(C)C1=O	0%	-27%	25µM*
Nc1nc(F)cc(N2CCCCCC2)n1	?	-21%	?
COc1ccc(/C=N/N2C(=O)CSC2=S)cc1Br	-6%	-48%	-34%
Cc1ccc(OCC(=O)N/N=C/C=C/c2ccco2)cc1	?	-18%	?
O=C(c1ccco1)N1CCN(S(=O)(=O)c2cccs2)CC1	-2%	-11%	-5%
COc1ccc(NC(=O)CN2CCN(S(=O)(=O)c3ccc(Cl)cc3)CC2)cc1Cl	-12%	-22%	5%
CC1(C)Cc2cccc(OCC(=O)Nc3cc(S(C)(=O)=O)ccc3Cl)c2O1	3%	53%	-14%
Cc1ccc(-c2nc3c(c(=O)[nH]c(=O)n3Cc3ccccc3)n2Cc2ccccc2)o1	1%	-33%	18µM*
COC(=O)C1=C(O)/C(=C\c2ccc(CNC(=O)C(=O)Nc3ccc(C)cc3)o2)N=C1C	4%	-17%	18µM*
COc1ccc(C(=O)NC(=S)Nc2ccc(CN3CCCCC3)cc2)cc1Cl	-1%	-8%	40µM*
COc1cc(C(=O)Nc2ccc(Nc3ccccc3)cc2)cc(OC)c1OC	-2%	45%	4%
O=C(NCCCc1ccccc1)c1ccc(CS(=O)Cc2ccc(Cl)cc2)o1 (configuration not stated)	2%	95%	?
O=C(O)C1CCC(NSc2ccccc2[N+](=O)[O-])CC1 (configuration not stated)	?	-27%	?
COc1ccc(CNC(=O)CCC(=O)n2ncc3cc(C)ccc32)cc1	?	-24%	-14%
Cc1cccc(-c2nc(CS(=O)CC(=O)N3CCc4ccccc4C3)c(C)o2)c1 (configuration not stated)	?	76%	?
C/C(CC(=O)NC1CCCC1)=N\NC(=O)Cc1cccs1	-7%	-30%	-12%
COc1ccc(/C=N\Nc2ccc([N+](=O)[O-])cc2[N+](=O)[O-])c(C(=O)O)c1OC	-12%	-10%	8.9µM*
CNC(=O)COC(=O)c1cc(SC)ccc1Cl	?	-16%	0%
COc1nc2ccccc2nc1CCC(=O)O	9%	-14%	0.1µM*
Cc1ccc([N+](=O)[O-])cc1NC(=S)NCCc1ccccc1	-7%	-25%	-33%
CC(C)NC(=O)COc1nncc2ccccc12	-15%	-14%[11.4 µM]	-11%
CN(C)S(=O)(=O)c1cccc(NC(=O)C2Cc3ccccc3CN2C(=O)c2ccco2)c1 (configuration not stated)	2%	-14%	18µM*
SMILES	AmpC detergent	AmpC inh no detg	Sm TGR inh
C=CCNC(=O)Cn1c(=O)c2c(ncn2CCC(C)C)n(Cc2ccccc2)c1=O	3%	30%	-3%
CCCCn1c(N)c(N(CCOC)C(=O)c2cc(-c3ccc(OC)c(OC)c3)nc3ccccc23)c(=O)[nH]c1=O	?	11%	-17%
COc1cccc(C(=O)CN2CCN(S(=O)(=O)c3ccc(Br)cc3)CC2)c1	?	-20%	14µM*
O[C@H]1c2ccccc2[C@H](Cc2cncs2)[C@@H]1Br	-1%	-3%	-6%
Cc1sc2nc(COC(=O)c3ccc(O)cc3)[nH]c(=O)c2c1C	3%	14µM*	13%
CCC1Oc2ccc(C)cc2N(CC(=O)N(Cc2cccnc2)Cc2cccc(F)c2)C1=O (configuration not stated)	-8%	128%	-10%
CCOC(=O)c1ccc(CNCc2ccccc2)cc1	-7%	-15%	-6%
O=C1OC(c2ccc(F)cc2)=C/C1=C\c1ccc([N+](=O)[O-])o1	2%	-46%	4µM*
CC(C)c1ccc(N2C(=O)NC(=O)/C(=C/c3cnc(-c4ccccc4)nc3)C2=O)cc1	?	-22%	3.5µM*
COc1ccc(C(=O)Nc2nnc(SCC(=O)NCc3ccco3)s2)c(OC)c1	4%	97%	-1%
CCOc1ccc(CNC(=O)c2ccc(-c3nc(CS(=O)(=O)c4ccccc4)c(C)o3)cc2)cc1	23%	.	-23%
N#Cc1nc(-c2ccco2)oc1N1CCc2ccccc2C1	0%	-44%	50µM*
COc1ccc(-c2cc(C(F)F)n3ncc(C(=O)Nc4cc(OC)ccc4OC)c3n2)cc1	-7%	.	1%
COc1ccccc1NS(=O)(=O)c1cc(NC(=O)c2cc(F)c(F)c(F)c2F)ccc1N1CCOCC1	.	-25%	.
O=C1c2ccccc2-c2onc3ccc(NCCCn4ccnc4)c1c23	0%	64%	20µM*
Cc1ccc(S(=O)(=O)N2CCN(CC(=O)N(CC(C)C)c3c(N)n(CC(C)C)c(=O)[nH]c3=O)CC2)c(C)c1	?	45%	6%
COc1ccc(-n2nc(C(=O)NCC(=O)NCCCN3CCOCC3)c3ccccc3c2=O)cc1	-11%	-12%	1%
Cc1cc(C)cc(NC(=O)C2CCN(S(C)(=O)=O)CC2)c1	-13%	-4%	15%
O=C1OC(c2ccc(Cl)cc2)=C/C1=C/c1cccnc1	-9%	42%	-5%
CC1(C)CC(=O)C(CC(=O)Nc2ccc(S(N)(=O)=O)cc2)=C(O)C1	-1%	-23%	-35%
CCOc1ncccc1C(=O)OCC(=O)N1CCC(C)CC1	.	-2%	.
Cc1cc2cc(NC(=O)c3ccco3)ccc2[nH]1	6%	-3%	8%
O=c1[nH][nH]c2c(N=Cc3ccccc3O)ccc(F)c12	?	-45%	0.4µM*
CCc1nnc2c3ccccc3nc(N3CCN(c4cc(Cl)ccc4C)CC3)n12	-7%	.	-10%
O=C(CC1C(=O)NCCN1Cc1cccc(C(F)(F)F)c1)NC1CCCCCC1 (configuration not stated)	0%	88%	22µM*
SMILES	AmpC detergent	AmpC inh no detg	Sm TGR inh
CCOc1cc(C2C3=C(CCCC3=O)N(C)C3=C2C(=O)CCC3)cc(Cl)c1O	-15%	-13%	35µM*
COc1ccc(-n2cc(C(=O)O)c(=O)cc2C)cc1	-1%	-20%	-26%
COc1ccc(O[C@H]2C=C[C@@H](c3ccccc3)O[C@@H]2COC(=O)CC/C(C)=N/O[C@@H](C)CN2CCCCc3nc(C)c(C)cc32)cc1	0%	117%	-26%
COc1ccc(CNC(=O)C(CC(C)C)NS(=O)(=O)c2ccc3c(c2)oc(=O)n3C)cc1 (configuration not stated)	4%	.	4%
O=C1C([N+](=O)[O-])=C(O)c2cccc3cccc1c23	?	-40%	40µM*
CC(C)(C)NC(=O)c1nn2c(C(F)(F)F)cc(-c3ccccc3)nc2c1Br	-10%	-17%	-4%
CCOC(=O)c1c(NC(=O)CSc2nnc(-c3c[nH]c4ccccc34)n2C)sc2c1CCCC2	-4%	3.5µM*	-14%

Compound activity from PubChem BioAssay.
